Source: PubChem BioAssay (EPA / NIEHS)
Values joined by “and” are separate entries in the source; they are usually repeats but may differ in a detail not shown here. Identical values can stand only once. Results filed as inconclusive are left out. Active and inactive are the calls of the source. Rule for the calls, unless noted: active = hit-call score of the fitted dose curve at least 0.9, where 1 is the maximum; inactive = score below 0.9.

Key:
[1] = read-out: Monokine induced gamma interferon (MIG), CXCL9 (gene 4283); assay: BSK_KF3CT_MIG: BioMAP Diversity Plus: KF3CT Assay for Monokine induced gamma interferon (MIG) Biomarker Activity (AID 2284248); conditions: primary human keratinocytes with fibroblasts
Procedure, shortened: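 KF3CT system: keratinocyte/fibroblast co-culture, 24 h post-dose, MIG by ELISA; activity vs DMSO, positive fitting direction.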

[2] = read-out: Plasminogen activator inhibitor-1 (PAI1), SERPINE1 (gene 5054); assay: BSK_KF3CT_PAI1: BioMAP Diversity Plus: KF3CT Assay for Plasminogen activator inhibitor-1 (PAI1) Biomarker Activity (AID 2284252); conditions: primary human keratinocytes with fibroblasts
Procedure, shortened: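 Cells (human keratinocytes co-cultured with foreskin fibroblasts) are exposed to test chemical for 24 h. PAI-1 is then measured by ELISA and analysed for signal gain against DMSO.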

[3] = read-out: Interferon-inducible T-cell alpha chemoattractant (ITAC), CXCL11 (gene 6373); assay: BSK_BE3C_ITAC: BioMAP Diversity Plus: BE3C Assay for Interferon-inducible T-cell alpha chemoattractant (ITAC) Biomarker Activity (AID 2284279); conditions: primary human bronchial epithelial cells
Procedure, shortened: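 BE3C cells (human primary bronchial epithelium), 24 h compound exposure, I-TAC by ELISA, DMSO = negative control/baseline, positive fitting direction.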

[4] = read-out: Interleukin-8 (IL8), CXCL8 (gene 3576); assay: BSK_BE3C_IL8: BioMAP Diversity Plus: BE3C Assay for Interleukin-8 (IL8) Biomarker Activity (AID 2284280); conditions: primary human bronchial epithelial cells
Procedure, shortened: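 Primary human bronchial epithelial cells (BE3C system) were exposed to test chemical for 24 h, and IL-8 levels were then measured by ELISA. Activity was fitted in the positive (gain-of-signal) direction against a DMSO negative-control baseline.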

[5] = read-out: Plasminogen activator inhibitor-1 (PAI1), SERPINE1 (gene 5054); assay: BSK_CASM3C_PAI1: BioMAP Diversity Plus: CASM3C Assay for Plasminogen activator inhibitor-1 (PAI1) Biomarker Activity (AID 2284284); conditions: primary human coronary artery smooth muscle cells;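 note: PAI-1 protein level measured by ELISA 24 h after dosing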
[6] = read-out: Intercellular Adhesion Molecule 1 (ICAM1), ICAM1 (gene 3383); assay: BSK_hDFCGF_ICAM1: BioMAP Diversity Plus: hDFCGF Assay for Intercellular Adhesion Molecule 1 (ICAM1) Biomarker Activity (AID 2284287); conditions: primary human foreskin fibroblasts
Procedure, shortened: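 ICAM-1 ELISA readout 24 h after dosing, DMSO as baseline, in human dermal foreskin fibroblast cultures. Cytotoxicity checked in parallel wells by SRB staining (0.1% SRB, 10% TCA fixation, 560 nm).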

[7] = ATG_GRE_CIS: Attagene CIS-FACTORIAL HepG2 Assay for human Glucocorticoid Response Elements (GRE) (AID 2282947); conditions: HepG2 GRE cis-reporter, Attagene multiplex mRNA; actives raise or lower the signal
Procedure, shortened: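 Reporter transcripts read by RT-PCR with capillary electrophoresis fluorescence after a 24 h chemical exposure of HepG2 cells transiently transfected with multiple cis-element reporter units. Gain or loss fitted against DMSO.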

[8] = ATG_PBREM_CIS: Attagene CIS-FACTORIAL HepG2 Assay for human Phenobarbital-responsive Enhancer Module (PBREM) (AID 2282955); conditions: HepG2 PBREM cis-reporter, Attagene multiplexed transcription; actives raise or lower the signal
Procedure, shortened: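 HepG2 cells transiently transfected with multiple cis-regulated reporter transcription units; endogenous factor activity at the PBREM element measured as reporter mRNA 24 h after dosing, via RT-PCR and capillary electrophoresis of fluorescent fragments; bidirectional fitting versus DMSO.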

[9] = molecular target: Oxysterols receptor LXR-alpha (Homo sapiens) (UniProt Q13133); assay: ATG_LXRa_TRANS: Attagene TRANS-FACTORIAL HepG2 Assay for human Liver X Receptor alpha (LXRa) (AID 2282980; active = hit-call score of the fitted dose curve at least 0.9, where 1 is the maximum); conditions: HepG2 Attagene TRANS reporter, LXRa transactivation
Procedure, shortened: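 Transfect HepG2 with GAL4-UAS multiplex reporter constructs (TRANS format, chimeric receptor-GAL4); treat 24 h; extract RNA, reverse-transcribe, PCR-amplify, FAM-label, HpaI-digest; resolve fragments by capillary electrophoresis. Upward response vs DMSO.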

[10] = molecular target: Hepatocyte nuclear factor 4-alpha (Homo sapiens) (UniProt P41235); assay: ATG_HNF4a_TRANS: Attagene TRANS-FACTORIAL HepG2 Assay for human Hepatocyte Nuclear Factor 4 alpha (HNF4a) (AID 2282982; active = hit-call score of the fitted dose curve at least 0.9, where 1 is the maximum); conditions: HepG2 HNF4a transactivation reporter, mRNA readout
Procedure, shortened: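 Activity of an exogenous HNF4a–Gal4 fusion scored as induced GAL4-UAS reporter transcripts after 24 h chemical exposure of transfected human HepG2 cells. Read-out via RT-PCR with 6-FAM labelling and capillary electrophoresis; rise over DMSO baseline.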

[11] = ATG_M_06_TRANS: Attagene TRANS-FACTORIAL HepG2 Assay for M06 Transcription Factor (Internal Marker) (AID 2282983; active = hit-call score of the fitted dose curve at least 0.9, where 1 is the maximum); conditions: HepG2 Attagene TRANS M06 internal marker reporter
Procedure, shortened: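 Background control endpoint: reporter mRNA from transiently transfected HepG2 after 24 h dosing, detected by RT-PCR with capillary electrophoresis fluorescence. Analysed for gain versus DMSO.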

[12] = molecular target: mouse Estrogen Receptor alpha (Era), Esr1 (gene 13982) (UniProt P19785); assay: NVS_NR_mERa: NovaScreen (NVS) Nuclear Receptor Binding Assay for mouse Estrogen Receptor alpha (Era) (AID 2283378; active = hit-call score of the fitted dose curve at least 0.9, where 1 is the maximum;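 note: hit means loss of bound radioligand signal relative to DMSO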)
Procedure, shortened: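 Extracted mouse Era incubated with tritiated or iodinated radioligand plus test chemical, 18 h. Bound fraction separated on filters, counted by scintillation. DMSO = negative control/baseline; duplicate single-point at 25 uM, then concentration-response follow-up.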

[13] = ATG_AP_1_CIS: Attagene CIS-FACTORIAL HepG2 Assay for human Activator Protein 1 (AP-1) (AID 2282931); conditions: HepG2 Attagene cis-factorial AP-1 reporter mRNA; actives raise or lower the signal
Procedure, shortened: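 HepG2 cells transiently transfected with cis-element-driven multiplex reporter units; 24 h compound exposure. Reporter mRNA quantified by RT-PCR, FAM-labelled fragments resolved by capillary electrophoresis; bidirectional fit versus DMSO baseline.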

[14] = ATG_M_19_TRANS: Attagene TRANS-FACTORIAL HepG2 Assay for M19 Transcription Factor (Internal Marker) (AID 2282974; active = hit-call score of the fitted dose curve at least 0.9, where 1 is the maximum); conditions: HepG2 Attagene TRANS-FACTORIAL M19 internal marker reporter
Procedure, shortened: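 HepG2 cells transiently transfected with multiple GAL4-UAS reporter transcription units were exposed to chemicals for 24 h. Reporter mRNA was read by RT-PCR, 6-FAM primer extension, HpaI digestion and capillary electrophoresis; gain of signal fitted relative to DMSO.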

[15] = CCTE_Shafer_MEA_acute_spike_number: CCTE's Neural Acute Assay for Total Number of Spikes, Shafer Lab (AID 2284008);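 for AC50: curve fitted for decrease in spike count so AC50 reflects inhibitors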
Procedure, shortened: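 Read-out is the total spike count over 40 min, expressed as percent change from each well's own pre-treatment baseline and fitted in the loss direction against DMSO. Rat cortical neurons were exposed at 0.03-40 uM on DIV 13 or 15.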

[16] = CCTE_Shafer_MEA_acute_firing_rate_mean: CCTE's Neural Acute Assay for Mean Firing Rate, Shafer Lab (AID 2284009);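 note: analyzed for loss of signal so actives lower firing rate relative to DMSO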
Procedure, shortened: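 Primary rat cortical neurons on 16-electrode MEA wells were exposed on DIV 13 or 15 to compound (0.03-40 uM). Spike counts per recording time, averaged over electrodes, were compared between 40-min baseline and 40-min post-exposure recordings as percent change.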

[17] = CCTE_Shafer_MEA_acute_burst_duration_mean: CCTE's Neural Acute Assay for Mean Burst Duration, Shafer Lab (AID 2284014);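 note: hits are decreases in mean burst duration relative to DMSO controls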
Procedure, shortened: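 Mean burst duration was compared between a 40 min baseline and a 40 min recording in the presence of compound (0.03-40 uM, 37 C), giving percent change per well. Cultures were rat cortical neurons at DIV 13 or 15; wells needed ≥10 active electrodes.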

[18] = CCTE_Shafer_MEA_acute_per_burst_spike_number_mean: CCTE's Neural Acute Assay for Average Number of Spikes Per Burst, Shafer Lab (AID 2284015);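 note: hits are decreases in mean spikes per burst versus baseline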
Procedure, shortened: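 Read-out: percent change in mean spikes per burst, each well's post-exposure 40-min recording versus its own 40-min baseline. Rat cortical cultures, DIV 13 or 15, compounds 0.03-40 uM; DMSO is negative control, loss-of-signal fitting.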

[19] = CCTE_Shafer_MEA_acute_interburst_interval_mean: CCTE's Neural Acute Assay for Mean Interburst Interval, Shafer Lab (AID 2284016);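 note: percent change of mean interburst interval versus each well's own pre-dose baseline; curves fitted for decrease in interburst interval relative to DMSO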
Procedure, shortened: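 Rat cortical cultures, DIV 13/15; 20 min equilibration, 40 min baseline, compound 0.03-40 uM, 40 min re-recording, 37 C. Spikes detected at 8x rms noise (300-5000 Hz band-pass). Endpoint: % change in interburst interval, fitted in loss direction vs DMSO.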

[20] = ATG_M_32_TRANS: Attagene TRANS-FACTORIAL HepG2 Assay for M32 Transcription Factor (Internal Marker) (AID 2282984; active = hit-call score of the fitted dose curve at least 0.9, where 1 is the maximum;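 note: transcript level of a background control reporter unit measured by RT-PCR and capillary electrophoresis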); conditions: HepG2 Attagene TRANS M32 internal marker reporter
Procedure, shortened: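 Internal background reporter in transfected HepG2: after 24 h chemical exposure, RNA reverse-transcribed, reporter cDNA amplified, fluorescently labelled and HpaI-cut, then sized by capillary electrophoresis. Gain of signal fitted against DMSO control.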

Measured: AC50

Chain of Oxysterols receptor LXR-alpha (Homo sapiens) (Q13133 whole entry, looked up, the tested form may be a part): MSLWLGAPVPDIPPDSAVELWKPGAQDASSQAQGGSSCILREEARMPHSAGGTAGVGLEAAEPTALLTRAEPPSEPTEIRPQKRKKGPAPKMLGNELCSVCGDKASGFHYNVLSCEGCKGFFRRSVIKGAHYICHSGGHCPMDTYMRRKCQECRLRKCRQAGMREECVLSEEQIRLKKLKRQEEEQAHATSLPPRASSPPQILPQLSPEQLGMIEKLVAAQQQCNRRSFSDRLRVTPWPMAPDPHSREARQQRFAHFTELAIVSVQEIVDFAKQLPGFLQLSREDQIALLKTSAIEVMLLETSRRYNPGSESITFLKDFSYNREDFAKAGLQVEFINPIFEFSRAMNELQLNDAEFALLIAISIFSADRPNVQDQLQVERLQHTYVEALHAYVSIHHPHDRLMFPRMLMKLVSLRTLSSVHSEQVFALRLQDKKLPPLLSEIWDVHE
Chain of Hepatocyte nuclear factor 4-alpha (Homo sapiens) (P41235 whole entry, looked up, the tested form may be a part): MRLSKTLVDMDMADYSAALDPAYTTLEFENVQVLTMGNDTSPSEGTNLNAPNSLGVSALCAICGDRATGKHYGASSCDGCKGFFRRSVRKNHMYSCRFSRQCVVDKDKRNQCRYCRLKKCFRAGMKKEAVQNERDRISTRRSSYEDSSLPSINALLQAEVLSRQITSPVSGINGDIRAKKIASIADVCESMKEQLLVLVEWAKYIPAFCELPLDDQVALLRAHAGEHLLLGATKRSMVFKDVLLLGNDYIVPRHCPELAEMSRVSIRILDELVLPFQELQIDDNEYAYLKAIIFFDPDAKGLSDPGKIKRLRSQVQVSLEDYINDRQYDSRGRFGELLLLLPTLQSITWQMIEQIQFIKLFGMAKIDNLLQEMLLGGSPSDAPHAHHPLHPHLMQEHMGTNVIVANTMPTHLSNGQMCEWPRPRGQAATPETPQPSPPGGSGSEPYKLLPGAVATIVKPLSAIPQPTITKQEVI
Chain of mouse Estrogen Receptor alpha (Era), Esr1 (gene 13982) (P19785 whole entry, looked up): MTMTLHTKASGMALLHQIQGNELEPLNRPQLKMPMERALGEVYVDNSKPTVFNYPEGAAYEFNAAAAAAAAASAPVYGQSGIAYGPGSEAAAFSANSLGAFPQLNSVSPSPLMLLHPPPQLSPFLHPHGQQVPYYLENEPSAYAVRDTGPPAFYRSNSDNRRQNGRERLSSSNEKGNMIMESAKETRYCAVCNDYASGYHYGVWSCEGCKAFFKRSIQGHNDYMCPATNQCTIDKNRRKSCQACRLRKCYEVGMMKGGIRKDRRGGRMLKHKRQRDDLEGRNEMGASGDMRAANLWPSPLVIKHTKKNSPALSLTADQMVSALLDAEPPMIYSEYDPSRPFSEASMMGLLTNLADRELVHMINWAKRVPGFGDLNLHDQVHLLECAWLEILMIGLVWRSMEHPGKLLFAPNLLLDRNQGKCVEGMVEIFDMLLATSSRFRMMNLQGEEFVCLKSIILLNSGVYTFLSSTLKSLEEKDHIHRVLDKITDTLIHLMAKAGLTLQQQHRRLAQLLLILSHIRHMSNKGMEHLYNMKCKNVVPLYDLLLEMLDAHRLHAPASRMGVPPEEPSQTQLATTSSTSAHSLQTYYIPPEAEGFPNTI

OC(C(F)(F)F)(C(F)(F)F)C(O)(C(F)(F)F)C(F)(F)F
inactive: [5] | [6]
active: [1] 45.2 µM and 54.8 µM | [2] 36.1 µM and 25.2 µM | [3] 47.3 µM and 46.1 µM | [4] 12.3 µM and 11.5 µM

COC(=O)/C=C\C(=O)OC
active: [7] 128000 nM
inactive: [8] | [9] | [10] | [11]

CC(=O)CC(=O)OC(C)(C)C
inactive: [12]

C=CN1CCCCCC1=O
inactive: [13] | [14] | [9]

Nc1nc(N)c2nc(-c3ccccc3)c(N)nc2n1
inactive: [12]

COc1cc(CNC(=O)CCCC/C=C/C(C)C)ccc1O
inactive: [15] | [16] | [17] | [18] | [19] | [1] | [2] | [3] | [4] | [5] | [6]

CCCCC(CC)COC(=O)C=Cc1ccc(OC)cc1 (stereo not drawn)
inactive: [1] | [2] | [3] | [4] | [5] | [6]

c1ccc2c(c1)Oc1ccccc1S2
inactive: [13] | [14] | [20]

COc1ccccc1Oc1c(NS(=O)(=O)c2ccc(C(C)(C)C)cc2)nc(-c2ncccn2)nc1OCCO
active: [19] 5330 nM
inactive: [15] | [16] | [17] | [18] | [1] | [2] | [3] | [4] | [5] | [6]

[O-][n+]1ccc(Cl)cc1
inactive: [13] | [8] | [10]

Cc1cc(O)cc(C)c1Cl
inactive: [13] | [7] | [9] | [20]

C1CN(CCOCCN2CCOCC2)CCO1
inactive: [15] | [16] | [17] | [18] | [19] | [1] | [2] | [3] | [4] | [5] | [6]

CCC(C)=NO
inactive: [7] | [14] | [10] | [11] | [20]

CCC(C)(CCC(C)C)C(=O)O (stereo not drawn)
inactive: [14] | [10] | [11] | [20]

CCC(=O)OCc1ccc(OC)cc1
inactive: [13] | [8] | [14] | [9] | [10] | [20]

Cc1c(C(N)=O)cc([N+](=O)[O-])cc1[N+](=O)[O-]
active: [15] 3 nM | [16] 3.2 nM | [3] 32.7 µM and 30.5 µM
inactive: [17] | [18] | [19] | [1] | [2] | [4] | [5] | [6]

CCCCCCC1CCCC(=O)O1 (stereo not drawn)
inactive: [13] | [7] | [8] | [9] | [10] | [11] | [20]
